# Some compounds were tested as several samples or in several runs, with calls that do not always agree. The source made the active and inactive calls. Rule for the calls: active = hit-call score of the fitted dose curve at least 0.9, where 1 is the maximum; inactive = score below 0.9.
# Test: CCTE_Mundy_HCI_Cortical_Synap_Neur_Matur_NeuriteLength: CCTE's Synaptogenesis and Neurite Maturation Assay in rat cortical cells for Neurite Length, Mundy Lab (AID 2284214)
# Description: CCTE_Mundy_HCI_Cortical_Synap&Neurite_Matur is a multiplexed, cell-based-readout assay that uses rat primary cortical cells with measurements taken at 288.33 hours after chemical dosing in a microplate: 96-well plate.CCTE_Mundy_HCI_Cortical_Synap_Neur_Matur_NeuriteLength is one of eight components of the CCTE_Mundy_HCI_Cortical_Synap&Neurite_Matur assay. It measures synaptogenesis and neurite maturation related to neurite length using High Content Imaging of fluorescently labelled markers.[…] Using a type of morphology reporter, loss -of-signal activity can be used to understand developmental effects.
# Cells are plated onto 96 well plates and allowed 2 hr for attachment to the substrate. At days in vitro (DIV) 5, Cytosine Arabinoside (AraC) is added to arrest glial cell growth. Chemicals are dosed and a media change is performed at DIV 7 of differentiation and is continued through DIV 12 when the experiment is terminated. Cells are fixed with […] and Hoechst Dye. Cells are stained using Millipore Mouse anti-MAP2MAB3418 (1:800) and Millipore Rabbit anti-Synaptophysinsc-1750 (1:250) primary antibodies and Alexa Fluor-488 goat anti-mouse and AlexaFluor-546 goat anti-rabbit secondary antibodies to label neuronal cell nuclei, synapses and neurites. A Cellomics ArrayScan VTi HCS Reader is used for automated image acquisition and analysis of neurite outgrowth.
Structure (SMILES),outcome,AC50
O=C(Nc1ccccc1-c1ccc(Cl)cc1)c1cccnc1Cl,inactive,–
COP(=O)(OC)O/C(C)=C/C(=O)N(C)C,inactive,–
CN/C(=N\[N+](=O)[O-])NCc1cnc(Cl)s1,inactive,–
CCOP(=O)(OCC)Oc1nc(Cl)c(Cl)cc1Cl,inactive,16.2 µM (active)
CCN(CC)c1nc(C)cc(OP(=S)(OC)OC)n1,–,78.6 µM (active)
CS(=O)(=O)c1cc(C(F)(F)F)ccc1C(=O)c1cnoc1C1CC1,inactive,–
CS(=O)(=O)c1ccc(C(=O)C2C(=O)CCCC2=O)c([N+](=O)[O-])c1,inactive,–
CCNC(=O)NC(=O)C(C#N)=NOC,inactive,–
N#CN=C1SCCN1Cc1ccc(Cl)nc1,inactive,–
C=C(C)CN(CC)c1c([N+](=O)[O-])cc(C(F)(F)F)cc1[N+](=O)[O-],–,5.64 µM (active)
CC(C)(C)C(=O)C(Oc1ccc(Cl)cc1)n1cncn1 (stereo not drawn),–,7.05 µM (active)
CO/N=C(/C1=NOCCO1)c1ccccc1Oc1ncnc(Oc2ccccc2Cl)c1F,–,4.34 µM (active)
COC(=O)N(C(=O)N1CO[C@@]2(C(=O)OC)Cc3cc(Cl)ccc3C2=N1)c1ccc(OC(F)(F)F)cc1,inactive,–
CCSC(=O)N1CCCCCC1,inactive,–
COP(=S)(OC)SCn1nnc2ccccc2c1=O,inactive,–
CC1(C)C(C=C(Cl)Cl)C1C(=O)OC(C#N)c1cccc(Oc2ccccc2)c1 (stereo not drawn),inactive,–
Cc1c(COC(=O)[C@@H]2[C@H](/C=C(\Cl)C(F)(F)F)C2(C)C)cccc1-c1ccccc1,–,3.7 µM (active)
